# ± gives the standard deviation.
# How the values were obtained:
# Details in all cases: modulator concentration 10 µM
# [1] = tested on: RAW-Dual (murine macrophage reporter line); assay: NF-kB reporter (SEAP) activity fold change vs agonist alone; higher = enhanced NF-kB activity
# How it was run: (§1)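 RAW-Dual murine macrophage reporter cells were plated at 50 000 per well in 384-well plates, pin-transferred compound to 10 μM final, and pre-incubated for 1 hour at 37 °C before a PRR agonist was added and the cells incubated overnight. NF-κB activity was read from supernatant SEAP with QUANTI-Blue at 620 nm absorbance, and IRF activity from Lucia luciferase with QUANTI-Luc by luminescence. Each signal was expressed as fold change by dividing by the mean agonist-only control on the same plate. Two replicate plates were averaged, with errors obtained by propagation.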
# [2] = tested on: RAW-Dual (murine macrophage reporter line); assay: IRF reporter (Lucia luciferase) activity fold change vs agonist alone; higher = enhanced IRF activity
# How it was run: as §1
# [3] = tested on: RAW-Dual (murine macrophage reporter line); assay: viability score (confluency relative to resting cells, overnight) (fraction); higher = more viable, active = viable (0.7 or more)
# How it was run: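 Compound was added at a final 10 μM to RAW-Dual macrophages in 384-well plates and left overnight. Confluency was imaged with IncuCyte, and two masks were generated in IncuCyte software over all imaged wells. Each viability score is confluency relative to resting cells, and a compound met the cutoff only when both masks were above 70% of resting cells.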
# [4] = agonist: CpG ODN 1826 0.5 ug/mL
Compound,"NF-kB reporter [1, 4]",NF-kB reporter ([1]; agonist: LPS 0.1 ug/mL),NF-kB reporter ([1]; agonist: MPLA […]),IRF reporter ([2]; agonist: 3'3'-cGAMP 10 ug/mL),IRF reporter ([2]; agonist: LPS 0.1 ug/mL),IRF reporter ([2]; agonist: MPLA […]),viability score [3]
O=C(O)CCCCCN1C(=O)c2cccc3cccc(c23)C1=O,0.97 ± 0.055,1.05 ± 0.094,0.948 ± 0.06,0.989 ± 0.05,1.35 ± 0.092,1.11 ± 0.1,1.01 (active)
CNC(=O)C(=O)Nc1cc(Cl)ccc1C,1.07 ± 0.18,1 ± 0.078,0.912 ± 0.08,1.01 ± 0.042,1.25 ± 0.15,1.3 ± 0.19,1 (active)
Brc1ccc2ncnc(NCc3cccnc3)c2c1,1.22 ± 0.069,1.31 ± 0.11,1.02 ± 0.04,0.329 ± 0.014,0.498 ± 0.047,0.641 ± 0.11,1 (active)
Cc1ccc(C(=O)N(CCCN)[C@@H](c2nc3cc(Cl)ccc3c(=O)n2Cc2ccccc2)C(C)C)cc1,0.186 ± 0.034,0.318 ± 0.13,0.59 ± 0.089,0.209 ± 0.057,0.52 ± 0.23,0.241 ± 0.09,0.0279 (inactive)
NC(=O)c1ncn([C@@H]2O[C@H](CO)[C@@H](O)[C@H]2O)c1N,1.11 ± 0.086,1.03 ± 0.051,1.04 ± 0.041,0.94 ± 0.052,0.977 ± 0.089,0.949 ± 0.12,0.994 (active)
O=[N+]([O-])c1cc(C(O)(C(F)(F)F)C(F)(F)F)cc([N+](=O)[O-])c1Cl,1.07 ± 0.085,1.03 ± 0.072,0.972 ± 0.091,0.706 ± 0.029,1.22 ± 0.17,0.97 ± 0.085,0.996 (active)
Ic1ccc(OCCCOc2ncnc3ccccc23)cc1,0.781 ± 0.069,0.931 ± 0.045,1.14 ± 0.12,0.963 ± 0.05,1.39 ± 0.095,1.6 ± 0.2,1.02 (active)
O=C1OCCN1C1CCN(C(=O)C2(c3ccc(F)cc3)CC2)C1 (configuration not stated),0.862 ± 0.094,0.907 ± 0.16,1.06 ± 0.074,0.843 ± 0.15,1.28 ± 0.3,1.45 ± 0.51,0.951 (active)
O=C(NCCc1csc(-c2ccc(F)cc2)n1)c1ccc(Br)cc1,0.825 ± 0.064,1.18 ± 0.089,1.19 ± 0.043,0.693 ± 0.027,1.07 ± 0.11,1.19 ± 0.15,0.999 (active)
C=CCn1c(SCC(=O)NCCN2CCOCC2)nc2sc3c(c2c1=O)CCC3,0.99 ± 0.079,1.05 ± 0.069,0.852 ± 0.068,1.02 ± 0.081,1.48 ± 0.11,0.984 ± 0.083,1.01 (active)
O=C(c1ccc(F)cc1)C1CCN(CCn2c(=O)[nH]c3ccccc3c2=O)CC1,0.477 ± 0.028,0.956 ± 0.1,1.34 ± 0.072,1.47 ± 0.068,1.21 ± 0.19,1.45 ± 0.34,0.314 (inactive)
CC(C)(Oc1ccc(Cl)cc1)C(=O)Nc1cnoc1,1.05 ± 0.097,1.09 ± 0.082,1.08 ± 0.098,0.982 ± 0.037,1.03 ± 0.063,1.04 ± 0.17,0.979 (active)
CCCOc1cccc(C=C2N=C(c3ccc(Cl)c([N+](=O)[O-])c3)OC2=O)c1,0.993 ± 0.094,1.07 ± 0.072,0.912 ± 0.055,1.02 ± 0.041,1.55 ± 0.17,1.04 ± 0.15,1.01 (active)
COC1CCN(C2CCN(S(=O)(=O)c3ccccc3)CC2)CC1,0.839 ± 0.077,1.01 ± 0.082,0.977 ± 0.062,0.981 ± 0.065,1.08 ± 0.14,1.03 ± 0.23,1.01 (active)
CC1(C)Cc2cccc(OCC(=O)NCc3ccccn3)c2O1,0.948 ± 0.064,1 ± 0.1,0.986 ± 0.045,0.896 ± 0.034,1.02 ± 0.048,0.906 ± 0.087,0.996 (active)
Cc1noc(C)c1CN1CCC(C(F)(F)F)CC1.Cl,0.908 ± 0.048,0.947 ± 0.081,1.1 ± 0.066,1.09 ± 0.072,1.32 ± 0.29,1.6 ± 0.52,0.937 (active)
O=c1[nH]c(NN=Cc2c3ccccc3cc3ccccc23)nc2ccccc12,0.919 ± 0.085,1.03 ± 0.061,0.971 ± 0.066,0.935 ± 0.048,1.82 ± 0.16,1.23 ± 0.19,0.999 (active)
CCC(C)NC(=O)C(=O)Nc1cccc(C(F)(F)F)c1 (configuration not stated),0.89 ± 0.093,1.05 ± 0.073,0.87 ± 0.052,1.04 ± 0.058,1.16 ± 0.18,0.959 ± 0.14,1.02 (active)
CCC(=O)Nc1ccc(C(=O)NN=Cc2ccc(C#N)cc2)cc1,1.04 ± 0.094,1.03 ± 0.081,0.913 ± 0.064,0.972 ± 0.03,1.53 ± 0.22,1.11 ± 0.23,1.01 (active)
OCc1ccccc1OC1OC(CO)C(O)C(O)C1O (configuration not stated),1.13 ± 0.27,1.07 ± 0.094,1.05 ± 0.069,0.889 ± 0.03,1.22 ± 0.23,1.13 ± 0.19,1 (active)
O=C(O)CCCNC(=O)c1ccccc1C(=O)O,0.896 ± 0.092,0.911 ± 0.067,0.952 ± 0.093,1.04 ± 0.043,1.3 ± 0.14,1.41 ± 0.21,1.03 (active)
CC(N)C12CC3CC(CC(C3)C1)C2.Cl (configuration not stated),0.598 ± 0.14,1.07 ± 0.12,1.04 ± 0.068,0.919 ± 0.033,0.899 ± 0.1,0.966 ± 0.27,0.543 (inactive)
Cn1cc(-c2cc(CNC(=O)c3cncc(F)c3)ccn2)cn1,1.12 ± 0.074,1.09 ± 0.1,0.964 ± 0.033,0.966 ± 0.039,0.973 ± 0.046,1.04 ± 0.2,0.995 (active)
Cc1ccc(S(=O)(=O)Nc2c3ccccc3c(O)c3c4c(oc23)CC(C)(C)CC4=O)cc1,0.938 ± 0.075,1.04 ± 0.067,0.935 ± 0.058,0.842 ± 0.05,1.29 ± 0.14,1.02 ± 0.16,1.01 (active)
O=C(NCCCn1ccc2cccnc21)c1cccc(Br)c1,0.84 ± 0.042,1.12 ± 0.088,0.937 ± 0.045,0.839 ± 0.081,1.06 ± 0.12,1.03 ± 0.23,0.98 (active)
COc1cc(-c2nnc(SCc3ccc([N+](=O)[O-])cc3)n2-c2ccccc2)cc(OC)c1OC,0.986 ± 0.095,0.942 ± 0.053,0.994 ± 0.074,1.07 ± 0.067,1.37 ± 0.2,0.969 ± 0.06,1.01 (active)
